Among all 52,000 compounds or so, about 4,300 (8.3%) were called active. The entries come from a sample that favours actives as a whole. Unmarked numbers belong to inactive results. No stated cut-off is given here; in the data, active means survival mostly below about 52% (no sharp cut-off); inactive means mostly above about 56%.

For 54 molecules, survival results are on record in PubChem BioAssay AID463173 (ICCB-Longwood Screening Facility, Harvard Medical School, 2010).

The subject of the test is DeltatarO mutant. Description: growth inhibition of S. aureus wild type versus tarO mutant, primary screen, teichoic acid synthesis inhibitors, RN4220, OD600 (AID 463173). To be noted: OD600, 18 h, stronger effect = lower value, screened at 18.75 µg/mL (by protocol).
Take `Cc1cccc(C)c1NC(=O)C(=O)NCC(c1cccnc1)N1CCc2ccccc21` (centres undefined): the survival is 62%. In the case of `CCC(Sc1nnc2c3ccccc3n(CC)c2n1)C(=O)Nc1ccc(NC(C)=O)cc1` (centres undefined), the survival is 104%. As for `Cc1cc(C)cc(-n2ccnc2SCC(=O)Nc2nc3ccc(C)cc3s2)c1`, the figure is 52% (active).

With `Oc1ccc(NCc2ccc(OCc3ccccc3Cl)cc2)cc1`, the survival was 35% (active). With `COc1cc2c(=O)c(S(=O)(=O)c3ccc(F)cc3)cn(Cc3ccccc3C)c2cc1OC`, the survival is 55%. As for `COC(=O)c1c(NC(=O)c2cc3nc(-c4ccc(Br)cc4)cc(C(F)(F)F)n3n2)sc2c1CCCC2`, the figure is 70%. As for `Cc1ncc(CO)c2c1Oc1nc(-c3ccc(F)cc3)nc(SCC(=O)N3CCCCC3)c1C2`, the figure is 52%; as for `CCOC(=O)c1c(NC(=O)COc2cccc(C(F)(F)F)c2)sc2c1CCCCC2`, 60% (active); as for `Nc1nc(SCC(=O)N(CCO)CCO)nc2sc3c(c12)CCCC3`, 110%. With `CCCOc1ccc(-c2nc3ccccc3c(=O)o2)cc1`, the survival is 64%. For `Cc1nn(C)c(C)c1S(=O)(=O)N(CC(=O)N1CCN(c2ccccc2)CC1)c1ccc(C(C)C)cc1`, the survival was 79%. Turning to `CCOC(=O)c1ccc(-c2ccc(/C=C(\C#N)C(=O)Nc3ccc(C)cc3OC)o2)cc1`, the survival was 76%. For the molecule `CCOC(=O)c1cc(-c2ccc(C)cc2)n(CCC(=O)Nc2ccc(C(C)C)cc2)c1C`, the survival is 61%. For `CCC(Oc1ccc(F)cc1)C(=O)Nc1cc(-c2ccc(C)cc2)no1` (centres undefined), the survival was 54%. As to `Cc1ccc(NC(=O)CSc2nc(=O)n(Cc3cccnc3)c3c2CCC3)cc1F`, the survival was 67%. `O=S(=O)(c1ccccc1)c1nc(-c2cccc(Cl)c2)oc1N1CCOCC1`: the survival is 57%. For the molecule `COc1ccc(NC(=O)c2ccc(-c3cccc(Cl)c3C)o2)cc1`, the survival is 16% (active). Take `CC(C)c1ccccc1NC(=O)C(Cc1c[nH]c2ccccc12)NC(=O)OC(C)(C)C` (centres undefined): the survival is 162%.

On to `COc1ccc(NC(=O)CCS(=O)(=O)c2ccc3nc(C)sc3c2)cc1Cl`, for which the survival is 44%. With `COc1c(C)cccc1C(=O)Nc1cccc2ccc(C)nc12`, the survival is -1% (active).

As for `COc1cc(Nc2ncnc3onc(-c4ccc(Cl)cc4)c23)cc(OC)c1`, the survival was 94%.

On to `CC1Cc2cc(C(=O)NC3CCCCC3)ccc2O1` (centres undefined), for which the survival is 71%. For the molecule `COC(=O)c1cc2sc(C)cc2n1Cc1nc(-c2ccc(C)cc2)oc1C`, the survival is 109%. For the molecule `CCOCCCN1C(=O)c2[nH]nc(-c3ccccc3O)c2C1c1ccc(CC)cc1` (centres undefined), the survival was 39% (active). `COc1ccc(C(=O)Nc2ccccc2-c2nc3ccccc3s2)cc1OC`: the survival was 7% (active). As for `COc1ccc(-n2nc(C(=O)Nc3cccc(C(F)(F)F)c3)c3c4ccccc4n(C)c3c2=O)cc1`, the figure is 78%; as for `Cc1ccc2cccc(NC(=O)c3ccc(-c4cc(Cl)ccc4Cl)o3)c2n1`, 71%.

For `CC1(C)CC2CC(C)(CN2C(=O)c2cc(-c3ccccc3)on2)C1` (centres undefined), the survival was 99%. For `Cc1ccc(C)c(NC(=O)Cn2c(=O)n(Cc3ccc4c(c3)OCO4)c(=O)c3ccc(C(=O)NC4CCCCC4)cc32)c1`, the survival is 88%. For `COc1cc(C2C(C#N)=C(N)Oc3n[nH]c(C(F)(F)F)c32)ccc1OCC(N)=O` (centres undefined), the survival is 72%. `CCCCc1ccc(NC(=O)Cn2nnc3sc4c(c3c2=O)CCC(C)C4)cc1` (centres undefined): the survival is 58%.

With `CCc1ccc(NC(=O)CSc2nc(C)c(C(=O)Nc3ccc(Cl)cc3)c(-c3ccc(OC)cc3)c2C#N)cc1`, the survival was 92%. On to `O=C(NCCCN1CCOCC1)C1CC(c2ccccc2O)=NO1` (centres undefined), for which the survival is 97%. As for `CC(C)Cc1ccc(S(=O)(=O)Nc2cc3c(cc2N2CCOCC2)n(C)c(=O)c(=O)n3C)cc1`, the survival is 79%. Take `COc1cccc(C(=O)Nc2ccc3oc(-c4ccc5ccccc5c4)nc3c2)c1`: the survival is 55%. Consider `Cc1cc(=O)n(Cc2ccc(Cl)cc2)c2c1c(C)nn2-c1ccccc1`, for which the survival was 126%.

With `COC(=O)c1c(NC(=O)COc2c(C)ccc(C)c2C)sc2c1CCC(C)C2` (centres undefined), the survival is 22% (active). Consider `Cc1c(Cl)cccc1NC(=O)CCS(=O)(=O)c1cccc2nsnc12`, for which the survival was 78%. In the case of `Cc1ccc(C(=O)Nc2ccc(-n3c(C)nc4ccccc4c3=O)cc2)cc1[N+](=O)[O-]`, the survival was 117%. As for `COCCNC(=O)CSc1cn(CC(=O)N2CCCCCC2)c2ccccc12`, the figure is 73%.

Take `Cc1ccc2c(c1)N(CCC(=O)NCc1ccc(F)cc1)C(=O)CO2`: the survival is 62%.

`CCC1=C(c2ccc(C)cc2)S(=O)(=O)N=C1N1CCC(C(=O)Nc2ccccc2C(=O)OC)CC1`: the survival was 89%.

On to `COc1ccc(NS(=O)(=O)c2ccc3nc(-c4ccccc4)[nH]c3c2)cc1`, for which the survival was 72%.

With `COc1ccc(-c2nnc(SCC(=O)Nc3cccc(C(F)(F)F)c3)nc2-c2ccc(OC)cc2)cc1`, the survival is 87%.

Consider `COc1ccccc1N1CCN(C(=O)c2nn(C)c3c2CS(=O)(=O)c2ccccc2-3)CC1`, for which the survival was 61%.

In the case of `COc1cc(Cl)c(S(=O)(=O)N2CCN(c3c(C)cccc3C)CC2)cc1Cl`, the survival was 69%. Consider `Cc1cc(C)nc(SC2=CS(=O)(=O)c3ccccc32)n1`, for which the survival is 88%. As to `O=C(Nc1ccc(C(=O)N2CCN(c3cccc(Cl)c3)CC2)cc1)c1nsc2ccccc12`, the survival is 79%. As for `CCc1cccc(C)c1NC(=O)C1CCN(S(=O)(=O)c2cc(Br)cc3c2N(C(C)=O)CC3)CC1`, the figure is 59%; as for `CC(C)(C)C1CCc2c(sc3nc(-c4cc5cc(Cl)ccc5oc4=O)[nH]c(=O)c23)C1` (centres undefined), 83%; as for `COc1ccc(C2=Nn3c([n+](C)c4ccccc43)SC2)cc1`, 0% (active). For `CCOc1ccc(CCNC(=O)Cn2c(=O)c3cccn3c3ccc(F)cc32)cc1OCC`, the survival was 74%.

Turning to `O=C(CN(c1ccc(Cl)c(C(F)(F)F)c1)S(=O)(=O)c1ccccc1)N1CCc2ccccc2C1`, the survival was 42%. As for `CCCCOc1ccc(CN2C(=O)C(=O)c3cc(C)ccc32)cc1OC`, the survival was 122%.
